Our source for the outcome and AC50 values is PubChem BioAssay (EPA / NIEHS).

One may read the AC50 as the concentration giving half of the maximal activity seen.

Activity calls are given as the source filed them. Rule for the calls: active = hit-call score of the fitted dose curve at least 0.9, where 1 is the maximum; inactive = score below 0.9.

Read-out in assay [1]: urokinase plasminogen activator (uPA), PLAU (gene 5328)
Nature of the assay: BSK_KF3CT_uPA: BioMAP Diversity Plus: KF3CT Assay for urokinase plasminogen activator (uPA) Biomarker Activity (AID 2283075). The settings on record: primary human keratinocytes with fibroblasts; actives raise or lower the signal. Summed up:
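ELISA readout of uPA, analyzed for signal gain or loss relative to DMSO, from a human primary keratinocyte–foreskin fibroblast co-culture measured 24 h after chemical treatment.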

Read-out in assay [2]: CD40, CD40 (gene 958)
Put plainly: BSK_LPS_CD40: BioMAP Diversity Plus: LPS Assay for CD40 Biomarker Activity (AID 2283076). As to conditions: primary human HUVEC with PBMC; actives raise or lower the signal. The gist of the method: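 Primary human umbilical vein endothelial cells co-cultured with peripheral blood mononuclear cells, LPS-stimulated, were dosed with chemical and read 24 h later. CD40 levels were measured by ELISA and fitted bidirectionally against DMSO as negative control and baseline.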

Read-out in assay [3]: E-selectin (Homo sapiens) (UniProt P16581)
Put plainly: BSK_LPS_Eselectin: BioMAP Diversity Plus: LPS Assay for Eselectin Biomarker Activity (AID 2283077). As to conditions: primary human HUVEC with PBMC; actives raise or lower the signal. Summed up:
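Human umbilical vein endothelial cells co-cultured with peripheral blood mononuclear cells under LPS stimulation; E-selectin measured by ELISA 24 h after chemical dosing. Activity fitted bidirectionally against DMSO as negative control and baseline.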

The nature of assay [4]: BSK_LPS_SRB: Viability Assessment in the BioMAP Diversity Plus: LPS Assay (AID 2283079).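 Note: total protein by sulforhodamine B absorbance as a cytotoxicity measure; measured one day after compound addition; fitted in both directions against DMSO so loss or gain of signal counts.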 The settings on record: primary human HUVEC with PBMC. The gist of the method: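 Human umbilical vein endothelial cells co-cultured with PBMC (LPS system) were dosed for 24 h. Total protein was stained with 0.1% sulforhodamine B after 10% TCA fixation, read at 560 nm, and fitted bidirectionally against DMSO baseline.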

Read-out in assay [5]: Interleukin-1 alpha (IL1a), IL1A (gene 3552)
Put plainly: BSK_LPS_IL1a: BioMAP Diversity Plus: LPS Assay for Interleukin-1 alpha (IL1a) Biomarker Activity (AID 2283080). The settings on record: primary human HUVEC with PBMC; actives raise or lower the signal. Summed up: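 Human umbilical vein endothelial cells co-cultured with peripheral blood mononuclear cells were LPS-stimulated and exposed to test chemicals for 24 h. IL-1 alpha was quantified by ELISA, with bidirectional curve fitting against DMSO as the negative control and baseline.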

Read-out in assay [6]: Monocyte Chemoattractant Protein-1 (MCP1), CCL2 (gene 6347)
Put plainly: BSK_LPS_MCP1: BioMAP Diversity Plus: LPS Assay for Monocyte Chemoattractant Protein-1 (MCP1) Biomarker Activity (AID 2283081). As to conditions: primary human HUVEC with PBMC; actives raise or lower the signal. Summed up: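 HUVEC plus PBMC co-culture (human primary cells, LPS system) exposed to test chemical for 24 h; MCP-1 measured by ELISA. Bidirectional curve fitting against DMSO baseline; parallel SRB total-protein staining flags overt cytotoxicity.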

Assay [7] is described as follows: BSK_LPS_PGE2: BioMAP Diversity Plus: LPS Assay for Prostaglandin E2 (PGE2) Biomarker Activity (AID 2283082). The settings on record: primary human HUVEC with PBMC; actives raise or lower the signal. The gist of the method: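 LPS-activated HUVEC/PBMC co-culture; cmpd dosed, 24 h; PGE2 by ELISA; bidirectional fit vs DMSO; SRB (0.1%, TCA-fixed, 560 nm) in parallel plates for overt cytotox.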

Read-out in assay [8]: Macrophage colony-stimulating factor (MCSF), CSF1 (gene 1435)
Put plainly: BSK_LPS_MCSF: BioMAP Diversity Plus: LPS Assay for Macrophage colony-stimulating factor (MCSF) Biomarker Activity (AID 2283083). As to conditions: primary human HUVEC with PBMC; actives raise or lower the signal. Summed up: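 Human umbilical vein endothelial cells co-cultured with peripheral blood mononuclear cells were exposed to compound for 24 h. M-CSF levels were measured by ELISA, and bidirectional curve fitting used DMSO as the negative control and baseline.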

Read-out in assay [9]: Tissue Factor, F3 (gene 2152)
Nature of the assay: BSK_LPS_TissueFactor: BioMAP Diversity Plus: LPS Assay for Tissue Factor Biomarker Activity (AID 2283084). As to conditions: primary human HUVEC with PBMC; actives raise or lower the signal. The gist of the method:
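Human umbilical vein endothelial cells co-cultured with peripheral blood mononuclear cells were dosed and stimulated with LPS. Cell-surface CD142 was quantified by ELISA at 24 h. Activity was fitted bidirectionally against DMSO baseline.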

Read-out in assay [10]: Tumor necrosis factor (Homo sapiens) (UniProt P01375)
Put plainly: BSK_LPS_TNFa: BioMAP Diversity Plus: LPS Assay for Tumour Necrosis Factor alpha (TNFa) Biomarker Activity (AID 2283085). As to conditions: primary human HUVEC with PBMC; actives raise or lower the signal. Summed up: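 Read-out is ELISA of TNFa in primary human endothelial cell–PBMC co-cultures at 24 h after compound. Activity in either direction was fitted against DMSO.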

Read-out in assay [11]: Vascular cell adhesion molecule 1 (VCAM1), VCAM1 (gene 7412)
Put plainly: BSK_LPS_VCAM1: BioMAP Diversity Plus: LPS Assay for Vascular cell adhesion molecule 1 (VCAM1) Biomarker Activity (AID 2283086). The settings on record: primary human HUVEC with PBMC; actives raise or lower the signal. The gist of the method:
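HUVEC + PBMC co-culture, LPS system; compound 24 h; VCAM-1 by ELISA; bidirectional fit vs DMSO control; parallel SRB (0.1%, TCA-fixed, 560 nm) for cytotoxicity.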

Read-out in assay [12]: CD38, CD38 (gene 952)
Nature of the assay: BSK_SAg_CD38: BioMAP Diversity Plus: SAg Assay for CD38 Biomarker Activity (AID 2283087). The settings on record: primary human HUVEC with PBMC; actives raise or lower the signal. The gist of the method: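 Human HUVEC plus PBMC co-culture stimulated with superantigen; CD38 measured by ELISA 24 h after chemical dosing. Fluorescence read-out, bidirectional fit against DMSO; cytotoxicity tracked in parallel by SRB and Alamar Blue.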

Read-out in assay [13]: CD40, CD40 (gene 958)
Put plainly: BSK_SAg_CD40: BioMAP Diversity Plus: SAg Assay for CD40 Biomarker Activity (AID 2283088). The settings on record: primary human HUVEC with PBMC; actives raise or lower the signal. Summed up:
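Human umbilical vein endothelial cells co-cultured with PBMC; CD40 levels measured by ELISA with fluorescence read-out 24 h after chemical dosing. Gain or loss of signal fitted bidirectionally against DMSO baseline.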

Read-out in assay [14]: CD69, CD69 (gene 969)
Put plainly: BSK_SAg_CD69: BioMAP Diversity Plus: SAg Assay for CD69 Biomarker Activity (AID 2283089). The settings on record: primary human HUVEC with PBMC; actives raise or lower the signal. Summed up:
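Endothelial/PBMC co-culture; chemical added; 24 h incubation; CD69 ELISA with fluorescence detection; bidirectional fit vs DMSO.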

Read-out in assay [15]: Monocyte Chemoattractant Protein-1 (MCP1), CCL2 (gene 6347)
Put plainly: BSK_SAg_MCP1: BioMAP Diversity Plus: SAg Assay for Monocyte Chemoattractant Protein-1 (MCP1) Biomarker Activity (AID 2283090). The settings on record: primary human HUVEC with PBMC; actives raise or lower the signal. The gist of the method: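 MCP-1 levels in the endothelial–PBMC SAg co-culture were quantified by ELISA at 24 h post-dosing; both increases and decreases versus DMSO scored. Cytotoxicity monitored by SRB total protein in parallel cultures.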

Read-out in assay [16]: E-selectin (Homo sapiens) (UniProt P16581)
Nature of the assay: BSK_SAg_Eselectin: BioMAP Diversity Plus: SAg Assay for Eselectin Biomarker Activity (AID 2283091). As to conditions: primary human HUVEC with PBMC; actives raise or lower the signal. The gist of the method:
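HUVEC co-cultured with PBMC, compound dosed then read at 24 h; E-selectin measured by ELISA. Activity fitted bidirectionally against DMSO as negative control and baseline.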

Read-out in assay [17]: Monokine induced gamma interferon (MIG), CXCL9 (gene 4283)
Nature of the assay: BSK_SAg_MIG: BioMAP Diversity Plus: SAg Assay for Monokine induced gamma interferon (MIG) Biomarker Activity (AID 2283092). The settings on record: primary human HUVEC with PBMC; actives raise or lower the signal. Summed up:
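Measures CXCL9 protein by ELISA in a human vascular primary-cell co-culture (umbilical vein endothelium with PBMC) 24 h after chemical addition. Activity is scored up or down from the DMSO control.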

A short description of assay [18]: BSK_SAg_PBMCCytotoxicity: PBMC Cytotoxicity Assessment in the BioMAP Diversity Plus: SAg Assay (AID 2283093).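 Note: PBMC viability measured as Alamar Blue reduction fluorescence at 546/580 nm; fitted both ways against DMSO so a hit may be loss or gain of signal.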 As to conditions: primary human HUVEC with PBMC. Summed up: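 Compound added to 75,000 PBMC/well for 1 h; SEB and TSST-1 then added at 20 ng/mL final each; 90 h incubation; Alamar Blue 6 h; read 546/580 nm ex/em. Activity fitted bidirectionally relative to DMSO baseline.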

Read-out in assay [19]: Interleukin-8 (IL8), CXCL8 (gene 3576)
Nature of the assay: BSK_SAg_IL8: BioMAP Diversity Plus: SAg Assay for Interleukin-8 (IL8) Biomarker Activity (AID 2283094). The settings on record: primary human HUVEC with PBMC; actives raise or lower the signal. The gist of the method:
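ELISA read-out of IL-8 in a primary human vascular co-culture (umbilical vein endothelium plus PBMC), taken 24 h after compound addition. Values derive from bidirectional fits against DMSO negative controls.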

Read-out in assay [20]: Interleukin-8 (IL8), CXCL8 (gene 3576)
Nature of the assay: BSK_LPS_IL8: BioMAP Diversity Plus: LPS Assay for Interleukin-8 (IL8) Biomarker Activity (AID 2283078). As to conditions: primary human HUVEC with PBMC; actives raise or lower the signal. Summed up: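 Human umbilical vein endothelial cells co-cultured with PBMC were stimulated with LPS; IL-8 levels were measured by ELISA 24 h after chemical dosing. Activity was fitted bidirectionally against DMSO as negative control and baseline.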

Tumor necrosis factor (Homo sapiens), sequence (P01375 whole entry, looked up): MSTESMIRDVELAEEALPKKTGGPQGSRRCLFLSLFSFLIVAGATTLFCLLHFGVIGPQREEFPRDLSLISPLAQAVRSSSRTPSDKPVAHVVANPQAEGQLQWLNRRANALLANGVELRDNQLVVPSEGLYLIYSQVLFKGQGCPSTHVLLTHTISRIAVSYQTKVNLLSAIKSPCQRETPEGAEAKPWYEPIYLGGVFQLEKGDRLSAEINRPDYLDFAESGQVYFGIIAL
E-selectin (Homo sapiens), sequence (P16581 whole entry, looked up): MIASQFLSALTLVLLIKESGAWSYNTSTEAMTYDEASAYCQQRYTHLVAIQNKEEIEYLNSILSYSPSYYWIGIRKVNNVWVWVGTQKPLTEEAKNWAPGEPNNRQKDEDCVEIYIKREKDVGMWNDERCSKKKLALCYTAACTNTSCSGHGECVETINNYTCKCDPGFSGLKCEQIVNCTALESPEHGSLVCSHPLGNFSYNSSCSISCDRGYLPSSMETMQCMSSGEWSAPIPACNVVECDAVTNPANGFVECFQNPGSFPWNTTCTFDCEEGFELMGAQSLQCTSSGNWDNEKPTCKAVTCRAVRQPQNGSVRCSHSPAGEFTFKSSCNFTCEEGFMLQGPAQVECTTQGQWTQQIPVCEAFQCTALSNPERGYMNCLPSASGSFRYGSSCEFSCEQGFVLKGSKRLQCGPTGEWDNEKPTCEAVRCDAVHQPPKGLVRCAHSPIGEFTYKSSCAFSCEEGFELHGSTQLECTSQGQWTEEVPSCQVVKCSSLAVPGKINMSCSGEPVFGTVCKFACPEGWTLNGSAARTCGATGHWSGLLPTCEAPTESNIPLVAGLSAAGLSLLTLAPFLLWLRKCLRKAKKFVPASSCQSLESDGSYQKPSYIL

For the compound `CC(=O)O`, the result in assay [1], in assay [2], in assay [3], in assay [4], in assay [5] and in assay [6] was inactive. Besides, the outcome in assay [7], in assay [8], in [9], in assay [10], in assay [11] and in assay [12] was inactive. For the same compound, the result in assay [13], in [14], in assay [15], in [16], in [17] and in assay [18] was inactive. Moreover, the result in assay [19] was inactive.

Consider `CCc1nc(N)nc(N)c1-c1ccc(Cl)cc1`, for which the result in assay [1], in assay [2], in assay [3], in assay [4], in assay [5] and in assay [6] was inactive. Also, the result in assay [7], in [8], in assay [9], in assay [10], in [11] and in assay [12] was inactive. In addition, the result in [13], in assay [14], in [15], in assay [16], in assay [17] and in assay [18] was inactive. In assay [19], the outcome was inactive.

Consider `COc1ccc(C(=O)Nc2nc3ccccc3c(NCc3ccccc3)c2C#N)cc1`, for which the outcome in [1], in assay [3], in [20], in [4], in assay [5] and in [6] was inactive. Further, the result in assay [7], in assay [10], in assay [12], in assay [13], in [14] and in assay [15] was inactive. Besides, the result in [16], in assay [17] and in assay [19] was inactive. For the same compound, the AC50 in [2] is 3.97 µM (active); in assay [8], 3.97 µM (active); in assay [11], 4.78 µM (active).

Regarding `CC(C)(O)c1ccc(CNC(=O)c2cccnc2Oc2ccc(F)cc2)cc1`, the result in assay [1], in assay [2], in [3], in assay [20], in assay [4] and in assay [5] was inactive. Also, the outcome in assay [6], in assay [7], in assay [8], in assay [11], in assay [13] and in [14] was inactive. Moreover, the outcome in assay [17], in assay [18] and in assay [19] was inactive. In addition, the AC50 in assay [10] was 598 nM (active); in assay [12], 1.19 µM (active); in [15], 1.16 µM (active); in assay [16], 737 nM (active).
